What all share (experiment): DAPPL (digital affinity profiling via proximity ligation, sequencing); 10 mM Tris-HCl pH 7.5, 50 mM NaCl, 1 mM DTT, 4% glycerol, room temperature, 30 min; GST-TFs on glutathione beads, 16-mer random dsDNA library, 0.1% formaldehyde crosslink after washing; high values mean tight binding
Conditions in all cases: protein: recombinant; tags: N-terminal GST; dsDNA, one strand shown

For experiment [1], the target named is T1, FLI1 (Homo sapiens, UniProt Q01543 1-452).
T1 sequence: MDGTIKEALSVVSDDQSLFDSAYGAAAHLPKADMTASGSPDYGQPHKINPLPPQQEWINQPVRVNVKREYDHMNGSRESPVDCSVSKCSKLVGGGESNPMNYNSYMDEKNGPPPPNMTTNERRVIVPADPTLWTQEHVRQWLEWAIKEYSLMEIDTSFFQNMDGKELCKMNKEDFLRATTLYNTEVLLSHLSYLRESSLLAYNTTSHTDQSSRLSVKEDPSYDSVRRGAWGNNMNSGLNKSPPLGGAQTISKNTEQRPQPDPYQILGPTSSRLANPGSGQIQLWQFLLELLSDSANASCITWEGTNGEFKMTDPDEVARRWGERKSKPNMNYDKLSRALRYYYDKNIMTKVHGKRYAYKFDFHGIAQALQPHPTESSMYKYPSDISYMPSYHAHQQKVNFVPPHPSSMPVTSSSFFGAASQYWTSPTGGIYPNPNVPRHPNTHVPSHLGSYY
An outline of the steps: (§1)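 Binding signal is given per hexamer as its read frequency for a factor divided by its frequency in the tag-only sample. GST-fused human transcription factors were expressed in yeast, captured on glutathione beads, barcoded with DNA and pooled with that sample, then incubated with 200 nmole of a 16-mer random double-stranded DNA library in Tris/NaCl/DTT/glycerol buffer for 30 min at room temperature. The pools were then washed, crosslinked, proximity-ligated, amplified by PCR and sequenced on an Illumina NextSeq500.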

The target of experiment [2] is T2, ELK1 (Homo sapiens, UniProt P19419 1-428).
T2 sequence: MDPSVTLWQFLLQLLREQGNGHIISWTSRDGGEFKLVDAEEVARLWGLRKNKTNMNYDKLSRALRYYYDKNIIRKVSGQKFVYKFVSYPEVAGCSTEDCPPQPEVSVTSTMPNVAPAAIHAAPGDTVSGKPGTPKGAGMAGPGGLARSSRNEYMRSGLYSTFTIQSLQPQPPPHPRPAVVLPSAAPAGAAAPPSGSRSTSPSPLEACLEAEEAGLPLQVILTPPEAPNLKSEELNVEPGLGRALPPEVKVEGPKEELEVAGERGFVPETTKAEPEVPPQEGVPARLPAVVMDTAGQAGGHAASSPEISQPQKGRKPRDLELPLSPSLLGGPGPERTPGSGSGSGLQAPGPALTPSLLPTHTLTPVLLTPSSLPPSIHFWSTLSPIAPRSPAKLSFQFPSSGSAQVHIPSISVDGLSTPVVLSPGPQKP
In short, it runs like this: as §1

For experiment [3], the target named is T3, GABPA (Homo sapiens, UniProt Q06546 1-454).
T3 sequence: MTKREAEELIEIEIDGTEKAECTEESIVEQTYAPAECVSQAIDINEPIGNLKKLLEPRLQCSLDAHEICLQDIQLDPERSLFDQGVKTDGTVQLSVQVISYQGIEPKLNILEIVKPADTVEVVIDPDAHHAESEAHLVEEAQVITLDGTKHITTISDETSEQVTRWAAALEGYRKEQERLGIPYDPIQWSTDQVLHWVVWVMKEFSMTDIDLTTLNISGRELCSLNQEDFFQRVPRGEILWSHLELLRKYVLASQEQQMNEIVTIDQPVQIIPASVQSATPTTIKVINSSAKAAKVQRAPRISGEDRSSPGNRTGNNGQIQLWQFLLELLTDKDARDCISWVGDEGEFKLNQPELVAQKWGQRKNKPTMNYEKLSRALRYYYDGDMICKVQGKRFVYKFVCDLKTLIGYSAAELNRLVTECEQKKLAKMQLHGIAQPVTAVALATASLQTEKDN
In short, it runs like this: as §1

In experiment [4] the target is T4, ERG (Homo sapiens, UniProt P11308 1-479).
T4 sequence: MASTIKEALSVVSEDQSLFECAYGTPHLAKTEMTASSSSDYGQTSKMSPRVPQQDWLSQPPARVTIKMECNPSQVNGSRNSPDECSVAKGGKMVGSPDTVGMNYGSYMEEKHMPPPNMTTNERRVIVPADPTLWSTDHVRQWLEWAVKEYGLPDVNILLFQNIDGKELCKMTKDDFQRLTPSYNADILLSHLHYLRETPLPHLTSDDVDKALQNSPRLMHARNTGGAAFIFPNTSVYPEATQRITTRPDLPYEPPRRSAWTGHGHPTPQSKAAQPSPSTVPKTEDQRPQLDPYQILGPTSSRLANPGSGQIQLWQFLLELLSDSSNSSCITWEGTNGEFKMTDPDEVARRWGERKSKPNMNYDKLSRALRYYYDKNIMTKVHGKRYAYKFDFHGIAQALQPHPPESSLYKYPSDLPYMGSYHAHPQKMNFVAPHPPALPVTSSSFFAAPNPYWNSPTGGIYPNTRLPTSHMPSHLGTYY
An outline of the steps: as §1

The target of experiment [5] is ELF1 (Homo sapiens, UniProt P32519 1-619). An outline of the steps:
as §1

Experiment [6] concerns the target T5, EHF (Homo sapiens, UniProt Q9NZC4 1-300).
T5 sequence: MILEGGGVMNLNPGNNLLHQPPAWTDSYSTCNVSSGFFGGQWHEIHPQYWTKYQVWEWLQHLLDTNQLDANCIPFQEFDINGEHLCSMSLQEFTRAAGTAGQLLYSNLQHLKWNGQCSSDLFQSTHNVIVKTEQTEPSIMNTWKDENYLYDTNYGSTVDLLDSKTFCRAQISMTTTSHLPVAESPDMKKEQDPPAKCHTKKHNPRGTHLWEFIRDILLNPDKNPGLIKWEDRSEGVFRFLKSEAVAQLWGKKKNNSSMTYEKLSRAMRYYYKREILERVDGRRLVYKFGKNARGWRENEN
In short, it runs like this:
as §1

In experiment [7] the target is SPI1 (Homo sapiens, UniProt P17947 1-270). An outline of the steps:
as §1

Experiment [8] addresses SPIB (Homo sapiens, UniProt Q01892 1-262). In short, it runs like this:
as §1

Experiment [9] has as its target T6, ELK3 (Homo sapiens, UniProt P41970 1-407).
T6 sequence: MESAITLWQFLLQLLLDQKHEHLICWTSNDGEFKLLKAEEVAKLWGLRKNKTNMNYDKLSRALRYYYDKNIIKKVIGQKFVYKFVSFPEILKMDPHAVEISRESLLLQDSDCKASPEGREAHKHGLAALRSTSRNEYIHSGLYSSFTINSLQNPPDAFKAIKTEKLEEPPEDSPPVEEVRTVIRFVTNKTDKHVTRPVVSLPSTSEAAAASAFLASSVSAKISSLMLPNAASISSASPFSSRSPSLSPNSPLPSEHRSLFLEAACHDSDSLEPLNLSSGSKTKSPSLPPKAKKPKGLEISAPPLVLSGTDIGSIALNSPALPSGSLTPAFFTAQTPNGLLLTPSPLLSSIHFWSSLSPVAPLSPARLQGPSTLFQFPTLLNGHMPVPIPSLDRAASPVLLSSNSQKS
In short, it runs like this:
as §1

Chain of SPIB (Q01892 whole entry): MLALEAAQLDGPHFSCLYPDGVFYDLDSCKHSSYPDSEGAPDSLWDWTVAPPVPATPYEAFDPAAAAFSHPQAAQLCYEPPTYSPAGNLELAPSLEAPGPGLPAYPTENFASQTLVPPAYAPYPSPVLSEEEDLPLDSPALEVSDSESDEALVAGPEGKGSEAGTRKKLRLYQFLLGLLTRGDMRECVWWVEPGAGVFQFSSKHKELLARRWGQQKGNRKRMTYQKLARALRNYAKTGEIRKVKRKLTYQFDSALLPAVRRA
Chain of ELF1 (P32519 whole entry): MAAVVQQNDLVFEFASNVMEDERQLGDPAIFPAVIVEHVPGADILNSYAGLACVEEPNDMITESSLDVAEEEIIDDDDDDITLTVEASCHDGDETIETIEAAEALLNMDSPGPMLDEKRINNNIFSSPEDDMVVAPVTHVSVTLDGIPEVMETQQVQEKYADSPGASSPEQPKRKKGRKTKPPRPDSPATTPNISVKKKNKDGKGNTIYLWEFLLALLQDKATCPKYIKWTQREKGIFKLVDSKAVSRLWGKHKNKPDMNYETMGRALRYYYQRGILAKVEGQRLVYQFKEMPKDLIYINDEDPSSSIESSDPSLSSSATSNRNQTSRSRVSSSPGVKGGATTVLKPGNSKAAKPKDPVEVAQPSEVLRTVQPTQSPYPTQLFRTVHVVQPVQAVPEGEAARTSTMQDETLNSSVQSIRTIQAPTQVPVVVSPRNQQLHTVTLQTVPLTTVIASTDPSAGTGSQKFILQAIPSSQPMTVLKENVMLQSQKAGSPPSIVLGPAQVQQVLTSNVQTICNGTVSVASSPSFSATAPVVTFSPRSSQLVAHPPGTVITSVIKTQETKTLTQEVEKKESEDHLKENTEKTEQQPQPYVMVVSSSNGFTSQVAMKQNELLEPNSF

Consider ACACTT, for which the binding signal was 1.63 fold enrichment (6-mer frequency, TF over GST control) in experiment [1]; 1.7 fold enrichment (6-mer frequency, TF over GST control) in experiment [2]; 1.53 fold enrichment (6-mer frequency, TF over GST control) in experiment [3]; 1.8 fold enrichment (6-mer frequency, TF over GST control) in [4]; 1.69 fold enrichment (6-mer frequency, TF over GST control) in experiment [5]; 1.66 fold enrichment (6-mer frequency, TF over GST control) in experiment [6]. In addition, the binding signal in [7] is 1.95 fold enrichment (6-mer frequency, TF over GST control); in experiment [8], 1.67 fold enrichment (6-mer frequency, TF over GST control); in [9], 1.74 fold enrichment (6-mer frequency, TF over GST control).

For the sequence CTCCTA, the binding signal is 1.47 fold enrichment (6-mer frequency, TF over GST control) in [1]; 1.19 fold enrichment (6-mer frequency, TF over GST control) in experiment [2]; 1.38 fold enrichment (6-mer frequency, TF over GST control) in experiment [3]; 1.22 fold enrichment (6-mer frequency, TF over GST control) in experiment [4]; 1.24 fold enrichment (6-mer frequency, TF over GST control) in [5]; 1.25 fold enrichment (6-mer frequency, TF over GST control) in experiment [6]. The binding signal in [7] is 1.46 fold enrichment (6-mer frequency, TF over GST control); in [8], 1.4 fold enrichment (6-mer frequency, TF over GST control); in experiment [9], 1.24 fold enrichment (6-mer frequency, TF over GST control).

Take ATGTTT: the binding signal is 1.48 fold enrichment (6-mer frequency, TF over GST control) in experiment [1]; 1.37 fold enrichment (6-mer frequency, TF over GST control) in [2]; 1.36 fold enrichment (6-mer frequency, TF over GST control) in experiment [3]; 1.39 fold enrichment (6-mer frequency, TF over GST control) in [4]; 1.41 fold enrichment (6-mer frequency, TF over GST control) in [5]; 1.41 fold enrichment (6-mer frequency, TF over GST control) in experiment [6]. For the same sequence, the binding signal in experiment [7] is 1.33 fold enrichment (6-mer frequency, TF over GST control); in [8] it was 1.38 fold enrichment (6-mer frequency, TF over GST control); in experiment [9] it was 1.43 fold enrichment (6-mer frequency, TF over GST control).

Turning to AGAATT, the binding signal in experiment [1] is 1.21 fold enrichment (6-mer frequency, TF over GST control); in [2], 1.15 fold enrichment (6-mer frequency, TF over GST control); in [3], 1.11 fold enrichment (6-mer frequency, TF over GST control); in experiment [4], 1.17 fold enrichment (6-mer frequency, TF over GST control); in [5] it was 1.15 fold enrichment (6-mer frequency, TF over GST control); in [6], 1.18 fold enrichment (6-mer frequency, TF over GST control). Further, the binding signal in experiment [7] is 1.22 fold enrichment (6-mer frequency, TF over GST control); in experiment [8] it was 1.16 fold enrichment (6-mer frequency, TF over GST control); in experiment [9], 1.28 fold enrichment (6-mer frequency, TF over GST control).

Take CTGCTG: the binding signal in experiment [1] is 1.15 fold enrichment (6-mer frequency, TF over GST control); in experiment [2], 1.26 fold enrichment (6-mer frequency, TF over GST control); in experiment [3], 1.27 fold enrichment (6-mer frequency, TF over GST control); in experiment [4], 1.11 fold enrichment (6-mer frequency, TF over GST control); in experiment [5], 1.4 fold enrichment (6-mer frequency, TF over GST control); in experiment [6], 1.39 fold enrichment (6-mer frequency, TF over GST control). Further, the binding signal in experiment [7] was 1.24 fold enrichment (6-mer frequency, TF over GST control); in [8], 1.04 fold enrichment (6-mer frequency, TF over GST control); in experiment [9], 1.3 fold enrichment (6-mer frequency, TF over GST control).

TGGCTT: the binding signal in [1] was 1.27 fold enrichment (6-mer frequency, TF over GST control); in experiment [2] it was 1.21 fold enrichment (6-mer frequency, TF over GST control); in experiment [3] it was 1.33 fold enrichment (6-mer frequency, TF over GST control); in [4], 1.31 fold enrichment (6-mer frequency, TF over GST control); in experiment [5] it was 1.28 fold enrichment (6-mer frequency, TF over GST control); in [6], 1.26 fold enrichment (6-mer frequency, TF over GST control). The binding signal in experiment [7] is 1.24 fold enrichment (6-mer frequency, TF over GST control); in experiment [8] it was 1.26 fold enrichment (6-mer frequency, TF over GST control); in experiment [9], 1.23 fold enrichment (6-mer frequency, TF over GST control).

With ATCCTG, the binding signal is 1.38 fold enrichment (6-mer frequency, TF over GST control) in [1]; 1.43 fold enrichment (6-mer frequency, TF over GST control) in [2]; 1.34 fold enrichment (6-mer frequency, TF over GST control) in [3]; 1.62 fold enrichment (6-mer frequency, TF over GST control) in experiment [4]; 1.36 fold enrichment (6-mer frequency, TF over GST control) in experiment [5]; 1.41 fold enrichment (6-mer frequency, TF over GST control) in experiment [6]. For the same sequence, the binding signal in [7] is 1.4 fold enrichment (6-mer frequency, TF over GST control); in [8], 1.55 fold enrichment (6-mer frequency, TF over GST control); in experiment [9], 1.5 fold enrichment (6-mer frequency, TF over GST control).

Source of the values: paper PMC7862700, “An all-to-all approach to the identification of sequence-specific readers for epigenetic DNA modifications on cytosine”.
